PubChem BioAssay AID1159580 (chemical genetic matrix, 2015)
Out of some 5,500 compounds screened, about 2,000 (36%) were called active. About 18% were inconclusive and are not listed. Rule as the data show it: active = normalized growth mostly below about 0.91 (no sharp cut-off); inconclusive = no clear call, values can overlap the other calls; inactive = mostly above about 0.92. The list shows a part of the results.

Assay: chemical genetic growth profiling, strain panel (AID 1159580);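 also: tested at 20 µM; growth read once vehicle control cultures reached saturation at 30 °C; 1 = growth at the plate median or of vehicle wells; lower values mean less growth of the strain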
Conditions: growth OD

Measured: normalized growth

NC(=O)c1ncn([C@@H]2O[C@H](CO)[C@@H](O)[C@H]2O)c1O
inactive: S. cerevisiae deletion strains, locus YAL013W, strain DEP1, stronger effect = lower value 1 | S. cerevisiae deletion strains, locus YBR021W, strain FUR4, stronger effect = lower value 1.02 | S. cerevisiae deletion strains, locus YBR229C, strain ROT2, stronger effect = lower value 1.01 | S. cerevisiae deletion strains, locus YCL029C, strain bik1, stronger effect = lower value 1.01 | S. cerevisiae deletion strains, locus YDL035C, strain GPR1, stronger effect = lower value 1.02 | S. cerevisiae deletion strains, locus YDL074C, strain BRE1, stronger effect = lower value 0.978 | S. cerevisiae deletion strains, locus YDL101C, strain DUN1, stronger effect = lower value 1 | S. cerevisiae deletion strains, locus YDL134C, strain PPH21, stronger effect = lower value 1 | S. cerevisiae deletion strains, locus YDL185W, strain tfp1, stronger effect = lower value 1.01 | S. cerevisiae deletion strains, locus YDL192W, strain arf1, stronger effect = lower value 1.01 | S. cerevisiae deletion strains, locus YDR101C, strain arx1, stronger effect = lower value 1.01 | S. cerevisiae deletion strains, locus YDR150W, strain NUM1, stronger effect = lower value 0.997 | S. cerevisiae deletion strains, locus YDR162C, strain NBP2, stronger effect = lower value 0.983 | S. cerevisiae deletion strains, locus YDR318W, strain mcm21, stronger effect = lower value 1.03 | S. cerevisiae deletion strains, locus YDR388W, stronger effect = lower value 1 | S. cerevisiae deletion strains, locus YDR502C, strain sam2, stronger effect = lower value 0.999 | S. cerevisiae deletion strains, locus YEL061C, strain CIN8, stronger effect = lower value 1 | S. cerevisiae deletion strains, locus YER110C, stronger effect = lower value 1.01 | S. cerevisiae deletion strains, locus YER155C, strain BEM2, stronger effect = lower value 1 | S. cerevisiae deletion strains, locus YER167W, strain BCK2, stronger effect = lower value 1.03 | S. cerevisiae deletion strains, locus YGL078C, strain dbp3, stronger effect = lower value 0.984 | S. cerevisiae deletion strains, locus YGL086W, strain mad1, stronger effect = lower value 1.02 | S. cerevisiae deletion strains, locus YGL248W, strain PDE1, stronger effect = lower value 1.01 | S. cerevisiae deletion strains, locus YGR078C, strain PAC10, stronger effect = lower value 1 | S. cerevisiae deletion strains, locus YGR135W, strain pre9, stronger effect = lower value 0.988 | S. cerevisiae deletion strains, locus YGR229C, strain SMI1, stronger effect = lower value 0.981 | S. cerevisiae deletion strains, locus YGR252W, strain gcn5, stronger effect = lower value 1.01 | S. cerevisiae deletion strains, locus YHR030C, strain SLT2, stronger effect = lower value 1.01 | S. cerevisiae deletion strains, locus YHR079C, strain IRE1 (second series), stronger effect = lower value 1.02 | S. cerevisiae deletion strains, locus YHR094C, strain hxt1, stronger effect = lower value 1.01 | S. cerevisiae deletion strains, locus YHR129C, strain ARP1, stronger effect = lower value 1.01 | S. cerevisiae deletion strains, locus YHR200W, strain rpn10, stronger effect = lower value 1.01 | S. cerevisiae deletion strains, locus YIL066C, strain RNR3, stronger effect = lower value 1.01 | S. cerevisiae deletion strains, locus YIL073C, strain SPO22, stronger effect = lower value 1.07 | S. cerevisiae deletion strains, locus YIL125W, strain kgd1, stronger effect = lower value 1 | S. cerevisiae deletion strains, locus YIR030C, strain dcg1, stronger effect = lower value 1.02 | S. cerevisiae deletion strains, locus YJL095W, strain BCK1, stronger effect = lower value 0.994 | S. cerevisiae deletion strains, locus YJL134W, strain LCB3, stronger effect = lower value 1.01 | S. cerevisiae deletion strains, locus YJL168C, strain set2, stronger effect = lower value 1.01 | S. cerevisiae deletion strains, locus YJL187C, strain SWE1 (second series), stronger effect = lower value 0.998 | S. cerevisiae deletion strains, locus YJR043C, strain POL32, stronger effect = lower value 1.04 | S. cerevisiae deletion strains, locus YJR075W, strain HOC1, stronger effect = lower value 0.974 | S. cerevisiae deletion strains, locus YKL009W, strain mrt4, stronger effect = lower value 0.996 | S. cerevisiae deletion strains, locus YKL068W, stronger effect = lower value 0.995 | S. cerevisiae deletion strains, locus YKL085W, strain MDH1 (second series), stronger effect = lower value 1 | S. cerevisiae deletion strains, locus YKL085W, strain MDH1, stronger effect = lower value 1 | S. cerevisiae deletion strains, locus YKL190W, strain CNB1, stronger effect = lower value 1.01 | S. cerevisiae deletion strains, locus YKR001C, strain vps1, stronger effect = lower value 1.02 | S. cerevisiae deletion strains, locus YLR039C, strain RIC1, stronger effect = lower value 1.04 | S. cerevisiae deletion strains, locus YLR058C, strain SHM2, stronger effect = lower value 1.01 | S. cerevisiae deletion strains, locus YLR102C, strain apc9, stronger effect = lower value 1.02 | S. cerevisiae deletion strains, locus YLR262C, strain YPT6, stronger effect = lower value 0.988 | S. cerevisiae deletion strains, locus YLR268W, strain sec22, stronger effect = lower value 0.988 | S. cerevisiae deletion strains, locus YLR330W, strain CHS5, stronger effect = lower value 1 | S. cerevisiae deletion strains, locus YLR342W, strain FKS1 (second series), stronger effect = lower value 1.07 | S. cerevisiae deletion strains, locus YLR371W, strain rom2, stronger effect = lower value 1.02 | S. cerevisiae deletion strains, locus YLR418C, strain cdc73, stronger effect = lower value 0.979 | S. cerevisiae deletion strains, locus YML016C, strain PPZ1, stronger effect = lower value 1 | S. cerevisiae deletion strains, locus YML032C, strain rad52, stronger effect = lower value 1.03 | S. cerevisiae deletion strains, locus YML124C, strain tub3, stronger effect = lower value 1.01 | S. cerevisiae deletion strains, locus YMR078C, strain ctf18, stronger effect = lower value 1.02 | S. cerevisiae deletion strains, locus YMR223W, strain ubp8, stronger effect = lower value 1.03 | S. cerevisiae deletion strains, locus YMR263W, strain SAP30, stronger effect = lower value 0.991 | S. cerevisiae deletion strains, locus YMR307W, strain GAS1, stronger effect = lower value 1.05 | S. cerevisiae deletion strains, locus YNL067W, strain RPL9B, stronger effect = lower value 0.988 | S. cerevisiae deletion strains, locus YNL128W, strain TEP1, stronger effect = lower value 0.977 | S. cerevisiae deletion strains, locus YNL153C, strain GIM3, stronger effect = lower value 0.995 | S. cerevisiae deletion strains, locus YNL233W, strain BNI4, stronger effect = lower value 0.99 | S. cerevisiae deletion strains, locus YNL250W, strain rad50, stronger effect = lower value 1.01 | S. cerevisiae deletion strains, locus YNL271C, strain bni1, stronger effect = lower value 1.01 | S. cerevisiae deletion strains, locus YNL298W, strain CLA4, stronger effect = lower value 1.02 | S. cerevisiae deletion strains, locus YNL307C, strain MCK1, stronger effect = lower value 1.05 | S. cerevisiae deletion strains, locus YNL322C, strain KRE1, stronger effect = lower value 1.01 | S. cerevisiae deletion strains, locus YNR052C, strain pop2, stronger effect = lower value 1.02 | S. cerevisiae deletion strains, locus YOL006C, strain TOP1, stronger effect = lower value 1.06 | S. cerevisiae deletion strains, locus YOL012C, strain htz1 0.852 | S. cerevisiae deletion strains, locus YOL147C, strain pex11, stronger effect = lower value 0.999 | S. cerevisiae deletion strains, locus YOR061W, strain CKA2, stronger effect = lower value 1 | S. cerevisiae deletion strains, locus YOR069W, strain VPS5, stronger effect = lower value 1.01 | S. cerevisiae deletion strains, locus YOR136W, strain idh2, stronger effect = lower value 1.02 | S. cerevisiae deletion strains, locus YOR144C, strain elg1, stronger effect = lower value 1 | S. cerevisiae deletion strains, locus YOR184W, strain ser1, stronger effect = lower value 1.06 | S. cerevisiae deletion strains, locus YOR316C, strain cot1, stronger effect = lower value 1.01 | S. cerevisiae deletion strains, locus YPL055C, strain LGE1, stronger effect = lower value 0.946 | S. cerevisiae deletion strains, locus YPL241C, strain CIN2, stronger effect = lower value 1 | S. cerevisiae deletion strains, locus YPR119W, strain clb2, stronger effect = lower value 1.01 | S. cerevisiae deletion strains, locus YPR141C, strain kar3, stronger effect = lower value 1.01 | S. cerevisiae deletion strains, locus YPR163C, strain tif3, stronger effect = lower value 1.01 | S. cerevisiae deletion strains, locus YPR167C, strain met16, stronger effect = lower value 1.01 | S. cerevisiae deletion strains, strain wtn01, stronger effect = lower value 0.997 | S. cerevisiae strains, strain wild type, stronger effect = lower value 1.02
